A selection: hits, their analogues and other compounds. The true share with any hit is near 17%.
HT1080NT lethal: qHTS for induction of synthetic lethality in tumor cells producing 2HG: qHTS for the HT-1080-NT fibrosarcoma cell line | HT-1080-NT fibrosarcoma viability, CellTiter-Glo ATP luminescence, 48 h | Potency, µM (series often up to 46.1 µM), actives largely listed as cytotoxic | hit rate 1.6% among 360,000 | AID 686970, 2013;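 also: NT is the 2HG producing partner of a matched IDH1 knockdown line; nearly all actives have a fitted effect of over 55% in size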
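Toxicity toward the 2HG-producing NT line was scored as %Activity, normalised to DMSO and no-cell wells, from CellTiter-Glo luminescence after 48 hours' treatment.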
HT1080 IDH1KD tx: qHTS for induction of synthetic lethality in tumor cells producing 2HG: qHTS for the HT-1080-IDH1KD cell line | hit rate 2% among 360,000 | Potency, µM (doses to about 46.1 µM), actives largely listed as cytotoxic | HT-1080 IDH1 knockdown viability, ATP luminescence, 48 h
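% activity derives from luminescence (CellTiter-Glo), normalised to DMSO and no-cell wells. HT-1080-IDH1KD cells, 750/well, had 48 h compound exposure at 37 °C.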
TDP1 cell noCPT: qHTS for Inhibitors of human tyrosyl-DNA phosphodiesterase 1 (TDP1): qHTS in cells in absence of CPT. DT40 Tdp1-/- hTDP1 cells, no CPT, ATP luminescence, 48 h. Potency, µM (doses to about 46.2 µM), hits mostly inhibitors. hit rate 15% among 420,000. AID 686978, 2013; also: nearly all actives have a fitted effect of over 55% in size
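Chicken DT40 Tdp1-/- cells stably complemented with human TDP1 were seeded at 400 cells/well with DMSO in place of 20 nM camptothecin. After compound pinning, cells grew at least 48 hr at 37 °C; viability read by CellTiter-Glo luminescence.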
TGFb SMAD3 inh: qHTS for Inhibitors of TGF-b; HepG2 CAGA-GFP TGF-b/SMAD3 reporter, GFP fluorescence, 18 h; TGF-beta stimulated, 500 pg/mL final; hit rate 1.2% among 410,000; Potency, µM (top dose mostly 46.1 µM), hits mostly inhibitors; also: nearly all actives have a fitted effect of over 65% in size
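HEPG2 CAGA-GFP, 1000 cells/well; 2 h settle, 37 C; cpd via pin tool; TGF-b 500 pg/mL final; 18 h, 37 C; GFP imaging ex488/em500-530; %Activity normalised to -TGF-b and +DMSO controls; CRC fit, curve class.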
DT40 TDP1 CPT: qHTS for Inhibitors of human tyrosyl-DNA phosphodiesterase 1 (TDP1): qHTS in cells in presence of CPT | hit rate 12% among 420,000 | Potency, µM (series often up to 46.2 µM), hits mostly inhibitors | chicken DT40 Tdp1-/-;hTDP1 cells + 20 nM CPT, ATP luminescence, 48 h; also: nearly all actives have a fitted effect of over 55% in size
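Chicken DT40 Tdp1-/- cells complemented with human TDP1, 400 cells/well, exposed to compounds plus 20 nM camptothecin for at least 48 h at 37 C; viability read as ATP content by CellTiter-Glo luminescence.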
HepG2 tox: qHTS for Inhibitors of TGF-b: Cytotox Counterscreen; Potency, µM (highest dose often 46.1 µM), most hits filed as cytotoxic; HepG2 CAGA-GFP viability, ATP luminescence, 18 h; hit rate 0.76% among 410,000
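CellTiter-Glo luminescence gave cytotoxicity after 18 hours at 37 degrees C. The cells were HepG2 CAGA-GFP in 1% FBS DMEM, stimulated with 500 pg/mL TGF-beta after compound addition. %Activity was normalised to no-cell wells (complete cell-killing) and DMSO (no toxicity), and curves were fitted and classified.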
Each line names hits and unclear results; the compound was inactive in the other large screens. Calls follow the shape of the dose curve; as a rule, active = well fitted curve in the direction sought with a large enough effect; inconclusive = small, poorly fitted or top-dose-only effect, or another doubt; inactive = no such curve, though single readings can be large; an effect the other way counts as inactive or inconclusive.

COc1ccc(NC(=S)N2CCN(C(c3ccccc3)c3ccccc3)CC2)c(OC)c1	HT1080 IDH1KD tx inconclusive, TDP1 cell noCPT 18µM, DT40 TDP1 CPT 15µM
COCCCN1C(=O)C(CC(=O)NCCN2CCOCC2)CC(C(=O)N2CCCCCC2)=C1C (stereo not drawn)	none (no result: TGFb SMAD3 inh, HepG2 tox)
COC(=O)C1=C(C)NC(=O)/C1=C\c1cc(C)n(-c2cccc(C)c2)c1C	TDP1 cell noCPT 16.4µM, DT40 TDP1 CPT inconclusive
CSc1ccc(CCNC(=O)CCn2c(=O)c3cccn3c3ccc(F)cc32)cc1	TDP1 cell noCPT inconclusive, DT40 TDP1 CPT inconclusive (no result: HT1080NT lethal, HT1080 IDH1KD tx)
CC(=O)Nc1cccc(Oc2ncnc3scc(-c4ccccc4)c23)c1	TDP1 cell noCPT 10.3µM, TGFb SMAD3 inh inconclusive, DT40 TDP1 CPT inconclusive
COc1cccc(CN(C)Cc2cc(=O)oc3c(C)c(C)ccc23)c1	TDP1 cell noCPT inconclusive, DT40 TDP1 CPT 13µM
O=C(NCCC1CCCCN1S(=O)(=O)c1cccs1)C(=O)Nc1ccccc1 (stereo not drawn)	TDP1 cell noCPT 23µM, DT40 TDP1 CPT 16µM
CCCOC(=O)c1ccc(OCC(O)Cn2c(C)nc3ccccc32)cc1 (stereo not drawn)	TDP1 cell noCPT 2.59µM, DT40 TDP1 CPT 2.59µM
CCC(=O)c1ccc(OCC(O)Cn2nnc3ccccc32)cc1 (stereo not drawn)	none
COC(=O)C1=C(C)NC(C)=C(C(=O)OC)C1c1ccc(C)o1	none
CC(C)Sc1ncc(Cl)c(C(=O)Nc2ccc(S(=O)(=O)N3CCCCC3)cc2)n1	TDP1 cell noCPT 18µM, DT40 TDP1 CPT 18µM (no result: HT1080NT lethal, HT1080 IDH1KD tx)
O=C(C[C@H]1C/C=C\CC[C@@H](Cc2ccc(F)cc2)C(=O)OC[C@H]2CCCN2C1=O)NCCO	none
N#C/C(=C/c1ccc(O)c(O)c1)C(=O)NCc1ccc(Cl)cc1	HT1080NT lethal inconclusive, HT1080 IDH1KD tx inconclusive, TDP1 cell noCPT inconclusive, DT40 TDP1 CPT 25.9µM
COc1ccc(CCNC(=O)c2ccc(F)c(S(=O)(=O)N3CCCCC3)c2)cc1	TDP1 cell noCPT 23µM, DT40 TDP1 CPT inconclusive
Cc1ccc(NC(=O)c2ccc(NCCN)c([N+](=O)[O-])c2)cc1	TDP1 cell noCPT inconclusive, DT40 TDP1 CPT inconclusive
Nc1c(C(=O)N2CCCC2)sc2nc(-c3ccccc3)ccc12	none
COC(=O)c1ccccc1NC(=O)CN1CCC(n2nnc3cc(C(F)(F)F)ccc32)CC1	none
COc1ccc(C(=O)NCc2c(C)nn(Cc3ccccc3)c2C)cc1S(=O)(=O)N1CCOCC1	HT1080NT lethal inconclusive, HT1080 IDH1KD tx inconclusive, TDP1 cell noCPT inconclusive, DT40 TDP1 CPT 10µM
COc1ccc2c(CN(Cc3ccccc3)Cc3ccccc3)cc(=O)oc2c1	TDP1 cell noCPT inconclusive, DT40 TDP1 CPT 16.4µM
O=C(/C=C/c1cccs1)Nc1ccc(Br)cn1	HT1080NT lethal 0.116µM, HT1080 IDH1KD tx 0.184µM, TDP1 cell noCPT 0.326µM, TGFb SMAD3 inh inconclusive, DT40 TDP1 CPT 0.259µM
O=[N+]([O-])c1nn(-c2ccc3c(c2)OCCO3)n(O)c1=NCCCO	TDP1 cell noCPT 21µM, DT40 TDP1 CPT 15µM
CCOc1ccc(CN2CCN(Cc3cc4c(cc3Cl)OCO4)CC2CCO)cc1 (stereo not drawn)	HT1080NT lethal inconclusive, TDP1 cell noCPT 16µM, DT40 TDP1 CPT inconclusive
Cc1ccc(NC(=O)c2ccc(NCCCN3CCC(C)CC3)c([N+](=O)[O-])c2)cc1F	HT1080NT lethal inconclusive, HT1080 IDH1KD tx inconclusive, TDP1 cell noCPT 8.2µM, DT40 TDP1 CPT 4.61µM
Cc1ccc(S(=O)(=O)N(CCCN2CCCC2=O)Cc2cc3c(C)ccc(C)c3[nH]c2=O)cc1	TDP1 cell noCPT 23µM, DT40 TDP1 CPT 18µM
